# PubChem BioAssay AID1159580 (chemical genetic matrix, 2015)
# “And” between values parts separate entries of the source, which are not always exact repeats. Identical values can stand only once. Screen size: about 5,500 compounds; about 2,000 (36%) were called active. Roughly 18% stayed inconclusive and do not appear here. The list shows a part of the results. Unmarked numbers belong to inactive results. No stated cut-off is given here; in the data, active means normalized growth mostly below about 0.91 (no sharp cut-off); inconclusive means no clear call, values can overlap the other calls; inactive means mostly above about 0.92.
# Test: chemical genetic growth profiling, strain panel (AID 1159580);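 further: tested at 20 µM; growth read once vehicle control cultures reached saturation at 30 °C; 1 = growth at the plate median or of vehicle wells; lower values mean less growth of the strain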
# Conditions: growth OD
smiles,measurement,setting,value
COc1ccc2c(c1)c(CC(=O)O)c(C)n2C(=O)c1ccc(Cl)cc1,normalized growth,"S. cerevisiae deletion strains, locus YJR075W, strain HOC1, active compounds read low",1
same,normalized growth,"S. cerevisiae deletion strains, locus YKL009W, strain mrt4, active compounds read low",0.998
same,normalized growth,"S. cerevisiae deletion strains, locus YKL068W, active compounds read low",0.959
same,normalized growth,"S. cerevisiae deletion strains, locus YKL085W, strain MDH1 (second series), active compounds read low",0.955
same,normalized growth,"S. cerevisiae deletion strains, locus YKL085W, strain MDH1, active compounds read low",0.955
same,normalized growth,"S. cerevisiae deletion strains, locus YKL160W, strain elf1, active compounds read low",0.98
same,normalized growth,"S. cerevisiae deletion strains, locus YKL190W, strain CNB1, active compounds read low",1.01
same,normalized growth,"S. cerevisiae deletion strains, locus YKR001C, strain vps1, active compounds read low",0.993
same,normalized growth,"S. cerevisiae deletion strains, locus YKR026C, strain gcn3, active compounds read low",0.983
same,normalized growth,"S. cerevisiae deletion strains, locus YKR091W, strain srl3, active compounds read low",0.984
same,normalized growth,"S. cerevisiae deletion strains, locus YLL001W, strain dnm1, active compounds read low",0.938
same,normalized growth,"S. cerevisiae deletion strains, locus YLL026W, active compounds read low",0.988
same,normalized growth,"S. cerevisiae deletion strains, locus YLL041C, strain sdh2, active compounds read low",0.986
same,normalized growth,"S. cerevisiae deletion strains, locus YLR027C, strain aat2, active compounds read low",0.98
same,normalized growth,"S. cerevisiae deletion strains, locus YLR039C, strain RIC1, active compounds read low",1.17
same,normalized growth,"S. cerevisiae deletion strains, locus YLR058C, strain SHM2, active compounds read low",1.02
same,normalized growth,"S. cerevisiae deletion strains, locus YLR102C, strain apc9, active compounds read low",0.975
same,normalized growth,"S. cerevisiae deletion strains, locus YLR113W, strain HOG1, active compounds read low",0.874
same,normalized growth,"S. cerevisiae deletion strains, locus YLR221C, strain rsa3, active compounds read low",0.874 (active)
same,normalized growth,"S. cerevisiae deletion strains, locus YLR258W, strain gsy2, active compounds read low",0.978
same,normalized growth,"S. cerevisiae deletion strains, locus YLR262C, strain YPT6 (second series), active compounds read low",0.912
same,normalized growth,"S. cerevisiae deletion strains, locus YLR262C, strain YPT6, active compounds read low",1.03
same,normalized growth,"S. cerevisiae deletion strains, locus YLR268W, strain sec22, active compounds read low",0.993
same,normalized growth,"S. cerevisiae deletion strains, locus YLR320W, strain mms22, active compounds read low",0.819 (active)
same,normalized growth,"S. cerevisiae deletion strains, locus YLR330W, strain CHS5, active compounds read low",0.995
same,normalized growth,"S. cerevisiae deletion strains, locus YLR342W, strain FKS1 (second series), active compounds read low",1.01
same,normalized growth,"S. cerevisiae deletion strains, locus YLR342W, strain FKS1, active compounds read low",0.971
same,normalized growth,"S. cerevisiae deletion strains, locus YLR357W, strain rsc2, active compounds read low",0.973
same,normalized growth,"S. cerevisiae deletion strains, locus YLR370C, strain arc18, active compounds read low",0.943
same,normalized growth,"S. cerevisiae deletion strains, locus YLR371W, strain rom2, active compounds read low",0.987
same,normalized growth,"S. cerevisiae deletion strains, locus YLR384C, strain iki3, active compounds read low",0.986
same,normalized growth,"S. cerevisiae deletion strains, locus YLR418C, strain cdc73, active compounds read low",0.966
same,normalized growth,"S. cerevisiae deletion strains, locus YML016C, strain PPZ1, active compounds read low",1.01
same,normalized growth,"S. cerevisiae deletion strains, locus YML032C, strain rad52, active compounds read low",0.999
same,normalized growth,"S. cerevisiae deletion strains, locus YML120C, strain ndi1, active compounds read low",0.874 (active)
same,normalized growth,"S. cerevisiae deletion strains, locus YML124C, strain tub3, active compounds read low",0.981
same,normalized growth,"S. cerevisiae deletion strains, locus YMR058W, strain fet3, active compounds read low",0.975
same,normalized growth,"S. cerevisiae deletion strains, locus YMR078C, strain ctf18, active compounds read low",0.973
same,normalized growth,"S. cerevisiae deletion strains, locus YMR125W, strain sto1, active compounds read low",0.975
same,normalized growth,"S. cerevisiae deletion strains, locus YMR129W, active compounds read low",0.987
same,normalized growth,"S. cerevisiae deletion strains, locus YMR205C, strain PFK2, active compounds read low",0.982
same,normalized growth,"S. cerevisiae deletion strains, locus YMR223W, strain ubp8, active compounds read low",0.976
same,normalized growth,"S. cerevisiae deletion strains, locus YMR231W, strain pep5, active compounds read low",0.988
same,normalized growth,"S. cerevisiae deletion strains, locus YMR263W, strain SAP30, active compounds read low",1 and 1.01
same,normalized growth,"S. cerevisiae deletion strains, locus YMR307W, strain GAS1, active compounds read low",1.02 and 1
same,normalized growth,"S. cerevisiae deletion strains, locus YNL067W, strain RPL9B, active compounds read low",1
same,normalized growth,"S. cerevisiae deletion strains, locus YNL071W, strain lat1, active compounds read low",0.986
same,normalized growth,"S. cerevisiae deletion strains, locus YNL175C, strain NOP13, active compounds read low",1
same,normalized growth,"S. cerevisiae deletion strains, locus YNL183C, strain NPR1, active compounds read low",0.931
same,normalized growth,"S. cerevisiae deletion strains, locus YNL197C, strain WHI3, active compounds read low",1
same,normalized growth,"S. cerevisiae deletion strains, locus YNL209W, strain ssb2, active compounds read low",0.953
same,normalized growth,"S. cerevisiae deletion strains, locus YNL224C, strain SQS1, active compounds read low",0.994
same,normalized growth,"S. cerevisiae deletion strains, locus YNL233W, strain BNI4, active compounds read low",1.01
same,normalized growth,"S. cerevisiae deletion strains, locus YNL248C, strain rpa49, active compounds read low",0.958
same,normalized growth,"S. cerevisiae deletion strains, locus YNL250W, strain rad50, active compounds read low",0.947
same,normalized growth,"S. cerevisiae deletion strains, locus YNL271C, strain bni1, active compounds read low",0.955
same,normalized growth,"S. cerevisiae deletion strains, locus YNL298W, strain CLA4, active compounds read low",0.944
same,normalized growth,"S. cerevisiae deletion strains, locus YNL307C, strain MCK1, active compounds read low",0.986
same,normalized growth,"S. cerevisiae deletion strains, locus YNL322C, strain KRE1 (second series), active compounds read low",0.64 (active)
same,normalized growth,"S. cerevisiae deletion strains, locus YNL322C, strain KRE1, active compounds read low",1
same,normalized growth,"S. cerevisiae deletion strains, locus YNR049C, strain mso1, active compounds read low",0.984
same,normalized growth,"S. cerevisiae deletion strains, locus YNR052C, strain pop2, active compounds read low",0.99
same,normalized growth,"S. cerevisiae deletion strains, locus YOL012C, strain htz1",2.03
same,normalized growth,"S. cerevisiae deletion strains, locus YOL147C, strain pex11, active compounds read low",0.981
same,normalized growth,"S. cerevisiae deletion strains, locus YOR001W, strain rrp6, active compounds read low",0.926
same,normalized growth,"S. cerevisiae deletion strains, locus YOR061W, strain CKA2, active compounds read low",1.01
same,normalized growth,"S. cerevisiae deletion strains, locus YOR069W, strain VPS5, active compounds read low",0.996
same,normalized growth,"S. cerevisiae deletion strains, locus YOR070C, strain gyp1, active compounds read low",0.977
same,normalized growth,"S. cerevisiae deletion strains, locus YOR080W, strain dia2, active compounds read low",0.989
same,normalized growth,"S. cerevisiae deletion strains, locus YOR083W, strain WHI5 (second series), active compounds read low",1.01
same,normalized growth,"S. cerevisiae deletion strains, locus YOR083W, strain WHI5, active compounds read low",0.942
same,normalized growth,"S. cerevisiae deletion strains, locus YOR106W, strain vam3, active compounds read low",0.929
same,normalized growth,"S. cerevisiae deletion strains, locus YOR136W, strain idh2, active compounds read low",1
same,normalized growth,"S. cerevisiae deletion strains, locus YOR144C, strain elg1, active compounds read low",0.992
same,normalized growth,"S. cerevisiae deletion strains, locus YOR184W, strain ser1, active compounds read low",0.988
same,normalized growth,"S. cerevisiae deletion strains, locus YOR231W, strain MKK1, active compounds read low",0.953
same,normalized growth,"S. cerevisiae deletion strains, locus YOR265W, strain rbl2, active compounds read low",0.96
same,normalized growth,"S. cerevisiae deletion strains, locus YOR270C, strain vph1, active compounds read low",0.957
same,normalized growth,"S. cerevisiae deletion strains, locus YOR290C, strain snf2, active compounds read low",0.895
same,normalized growth,"S. cerevisiae deletion strains, locus YOR316C, strain cot1, active compounds read low",0.985
same,normalized growth,"S. cerevisiae deletion strains, locus YPL051W, strain arl3, active compounds read low",0.969
same,normalized growth,"S. cerevisiae deletion strains, locus YPL078C, strain atp4, active compounds read low",0.975
same,normalized growth,"S. cerevisiae deletion strains, locus YPL106C, strain sse1, active compounds read low",1.02
same,normalized growth,"S. cerevisiae deletion strains, locus YPL240C, strain hsp82, active compounds read low",0.978
same,normalized growth,"S. cerevisiae deletion strains, locus YPL241C, strain CIN2, active compounds read low",0.996
same,normalized growth,"S. cerevisiae deletion strains, locus YPL256C, strain CLN2, active compounds read low",0.871
same,normalized growth,"S. cerevisiae deletion strains, locus YPR119W, strain clb2, active compounds read low",0.98
same,normalized growth,"S. cerevisiae deletion strains, locus YPR141C, strain kar3, active compounds read low",0.96
same,normalized growth,"S. cerevisiae deletion strains, locus YPR163C, strain tif3, active compounds read low",0.981
same,normalized growth,"S. cerevisiae deletion strains, locus YPR167C, strain met16, active compounds read low",0.977
same,normalized growth,"S. cerevisiae deletion strains, strain wtn01, active compounds read low",0.985
same,normalized growth,"S. cerevisiae strains, strain wild type, active compounds read low",1
